The record followed here is ChEMBL document CHEMBL1961873, “Compounds: GSK PKIS; Assays: Nanosyn kinase panel” (2012).

Test [1] deals with Serine/threonine-protein kinase MARK2 (Homo sapiens) (UniProt Q7KZI7). The following applies: at 1 µM.
Test [2] addresses PAS domain-containing serine/threonine-protein kinase (Homo sapiens) (UniProt Q96RG2). The conditions noted are these: at 0.1 µM.
For test [3] the target is unchanged. The conditions noted are these: at 1 µM.
Test [4] addresses Phosphorylase b kinase gamma catalytic chain, skeletal muscle/heart isoform (Homo sapiens) (UniProt Q16816). The following applies: at 0.1 µM.
The target is the same in test [5]. The following applies: at 1 µM.
Test [6] deals with T1, Phosphorylase b kinase gamma catalytic chain, liver/testis isoform (Homo sapiens) (UniProt P15735).
T1 sequence (whole entry): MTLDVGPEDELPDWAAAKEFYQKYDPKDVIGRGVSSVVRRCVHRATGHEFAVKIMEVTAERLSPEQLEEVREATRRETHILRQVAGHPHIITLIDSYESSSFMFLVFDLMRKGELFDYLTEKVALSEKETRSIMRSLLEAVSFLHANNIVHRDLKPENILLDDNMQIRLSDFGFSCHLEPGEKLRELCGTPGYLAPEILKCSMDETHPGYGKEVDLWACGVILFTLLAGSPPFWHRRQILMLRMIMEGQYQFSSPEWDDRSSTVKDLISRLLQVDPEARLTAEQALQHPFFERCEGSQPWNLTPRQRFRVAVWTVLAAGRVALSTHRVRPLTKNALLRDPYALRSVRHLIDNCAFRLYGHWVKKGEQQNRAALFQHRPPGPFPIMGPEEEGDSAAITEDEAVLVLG
The following applies: at 0.1 µM.

Test [7] has as its target T1, Phosphorylase b kinase gamma catalytic chain, liver/testis isoform (Homo sapiens). The following applies: at 1 µM.
Test [8] addresses Serine/threonine-protein kinase pim-1 (Homo sapiens) (UniProt P11309). The following applies: at 0.1 µM.
The target is the same in test [9]. The conditions noted are these: at 1 µM.
The target of test [10] is Serine/threonine-protein kinase pim-2 (Homo sapiens) (UniProt Q9P1W9). The conditions noted are these: at 0.1 µM.
Test [11] has the same target. The conditions noted are these: at 1 µM.
Test [12] concerns the target Serine/threonine-protein kinase pim-3 (Homo sapiens) (UniProt Q86V86). The conditions noted are these: at 0.1 µM.
Test [13] has the same target. The conditions noted are these: at 1 µM.
Test [14] has as its target T2, MAP kinase-activated protein kinase 5 (Homo sapiens) (UniProt Q8IW41).
T2 sequence (whole entry): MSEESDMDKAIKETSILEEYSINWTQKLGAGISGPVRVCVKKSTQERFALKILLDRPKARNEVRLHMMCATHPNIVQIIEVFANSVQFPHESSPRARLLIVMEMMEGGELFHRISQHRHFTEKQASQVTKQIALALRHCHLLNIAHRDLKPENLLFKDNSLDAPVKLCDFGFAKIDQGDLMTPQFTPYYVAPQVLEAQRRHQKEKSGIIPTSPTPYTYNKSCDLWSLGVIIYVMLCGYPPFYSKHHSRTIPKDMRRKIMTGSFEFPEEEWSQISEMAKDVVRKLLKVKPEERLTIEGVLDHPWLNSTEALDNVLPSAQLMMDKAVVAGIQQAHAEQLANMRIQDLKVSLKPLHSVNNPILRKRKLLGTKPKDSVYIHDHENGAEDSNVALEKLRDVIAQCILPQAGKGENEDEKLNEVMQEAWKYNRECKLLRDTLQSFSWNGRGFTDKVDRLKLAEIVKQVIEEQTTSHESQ
The conditions noted are these: at 0.1 µM.

Test [15] has as its target T2, MAP kinase-activated protein kinase 5 (Homo sapiens). The following applies: at 1 µM.
The target of test [16] is Serine/threonine-protein kinase SIK1 (Homo sapiens) (UniProt P57059). The following applies: at 0.1 µM.
For test [17] the target is unchanged. The following applies: at 1 µM.
Test [18] has as its target Serine/threonine-protein kinase SIK2 (Homo sapiens) (UniProt Q9H0K1). The following applies: at 0.1 µM.
Test [19] shares this target. The following applies: at 1 µM.
Test [20] has as its target T3, Serine/threonine-protein kinase TBK1 (Homo sapiens) (UniProt Q9UHD2).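 Note: values are the mean TBK1 inhibition, taken from the GSK PKIS screening data.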
T3 sequence (whole entry): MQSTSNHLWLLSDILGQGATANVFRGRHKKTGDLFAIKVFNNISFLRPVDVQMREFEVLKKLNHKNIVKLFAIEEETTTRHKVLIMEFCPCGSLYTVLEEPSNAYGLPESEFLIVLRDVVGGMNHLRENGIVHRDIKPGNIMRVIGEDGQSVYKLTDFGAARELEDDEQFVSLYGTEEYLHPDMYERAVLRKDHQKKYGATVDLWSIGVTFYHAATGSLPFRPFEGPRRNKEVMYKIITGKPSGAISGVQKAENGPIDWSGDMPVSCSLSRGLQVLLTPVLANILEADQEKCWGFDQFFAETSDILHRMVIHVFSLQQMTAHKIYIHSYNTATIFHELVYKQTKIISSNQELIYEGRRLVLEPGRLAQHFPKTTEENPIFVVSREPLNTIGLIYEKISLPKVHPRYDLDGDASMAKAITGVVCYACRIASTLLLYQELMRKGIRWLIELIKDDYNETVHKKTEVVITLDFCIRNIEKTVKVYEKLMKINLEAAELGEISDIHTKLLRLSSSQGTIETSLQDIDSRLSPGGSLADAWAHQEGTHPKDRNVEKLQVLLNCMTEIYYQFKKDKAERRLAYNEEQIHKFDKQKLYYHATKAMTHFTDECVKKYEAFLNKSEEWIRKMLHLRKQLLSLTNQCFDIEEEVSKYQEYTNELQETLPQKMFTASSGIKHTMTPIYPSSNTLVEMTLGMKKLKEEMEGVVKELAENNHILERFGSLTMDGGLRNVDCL
The following applies: at 0.1 µM.

Sequence of Serine/threonine-protein kinase pim-2 (Homo sapiens) (Q9P1W9 whole entry, looked up): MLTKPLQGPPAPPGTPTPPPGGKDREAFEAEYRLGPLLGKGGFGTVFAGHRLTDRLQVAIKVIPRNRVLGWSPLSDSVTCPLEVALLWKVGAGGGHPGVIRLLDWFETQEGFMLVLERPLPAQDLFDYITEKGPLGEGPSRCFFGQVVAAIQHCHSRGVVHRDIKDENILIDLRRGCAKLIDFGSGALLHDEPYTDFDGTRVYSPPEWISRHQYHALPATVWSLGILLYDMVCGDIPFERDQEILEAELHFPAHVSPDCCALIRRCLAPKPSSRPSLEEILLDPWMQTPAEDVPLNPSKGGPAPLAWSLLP
Sequence of Phosphorylase b kinase gamma catalytic chain, skeletal muscle/heart isoform (Homo sapiens) (Q16816 whole entry, looked up, canonical isoform): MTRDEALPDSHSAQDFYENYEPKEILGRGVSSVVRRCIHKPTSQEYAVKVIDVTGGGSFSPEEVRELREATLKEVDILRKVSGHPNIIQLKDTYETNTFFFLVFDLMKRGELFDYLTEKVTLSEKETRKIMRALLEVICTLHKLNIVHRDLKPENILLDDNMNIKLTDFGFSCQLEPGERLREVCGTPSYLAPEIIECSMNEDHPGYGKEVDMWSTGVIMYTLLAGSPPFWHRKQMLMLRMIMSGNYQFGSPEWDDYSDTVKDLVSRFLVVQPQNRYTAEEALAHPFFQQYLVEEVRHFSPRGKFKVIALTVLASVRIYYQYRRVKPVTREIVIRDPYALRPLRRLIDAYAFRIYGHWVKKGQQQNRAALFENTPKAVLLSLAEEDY
Sequence of PAS domain-containing serine/threonine-protein kinase (Homo sapiens) (Q96RG2 whole entry, the tested form may be a part): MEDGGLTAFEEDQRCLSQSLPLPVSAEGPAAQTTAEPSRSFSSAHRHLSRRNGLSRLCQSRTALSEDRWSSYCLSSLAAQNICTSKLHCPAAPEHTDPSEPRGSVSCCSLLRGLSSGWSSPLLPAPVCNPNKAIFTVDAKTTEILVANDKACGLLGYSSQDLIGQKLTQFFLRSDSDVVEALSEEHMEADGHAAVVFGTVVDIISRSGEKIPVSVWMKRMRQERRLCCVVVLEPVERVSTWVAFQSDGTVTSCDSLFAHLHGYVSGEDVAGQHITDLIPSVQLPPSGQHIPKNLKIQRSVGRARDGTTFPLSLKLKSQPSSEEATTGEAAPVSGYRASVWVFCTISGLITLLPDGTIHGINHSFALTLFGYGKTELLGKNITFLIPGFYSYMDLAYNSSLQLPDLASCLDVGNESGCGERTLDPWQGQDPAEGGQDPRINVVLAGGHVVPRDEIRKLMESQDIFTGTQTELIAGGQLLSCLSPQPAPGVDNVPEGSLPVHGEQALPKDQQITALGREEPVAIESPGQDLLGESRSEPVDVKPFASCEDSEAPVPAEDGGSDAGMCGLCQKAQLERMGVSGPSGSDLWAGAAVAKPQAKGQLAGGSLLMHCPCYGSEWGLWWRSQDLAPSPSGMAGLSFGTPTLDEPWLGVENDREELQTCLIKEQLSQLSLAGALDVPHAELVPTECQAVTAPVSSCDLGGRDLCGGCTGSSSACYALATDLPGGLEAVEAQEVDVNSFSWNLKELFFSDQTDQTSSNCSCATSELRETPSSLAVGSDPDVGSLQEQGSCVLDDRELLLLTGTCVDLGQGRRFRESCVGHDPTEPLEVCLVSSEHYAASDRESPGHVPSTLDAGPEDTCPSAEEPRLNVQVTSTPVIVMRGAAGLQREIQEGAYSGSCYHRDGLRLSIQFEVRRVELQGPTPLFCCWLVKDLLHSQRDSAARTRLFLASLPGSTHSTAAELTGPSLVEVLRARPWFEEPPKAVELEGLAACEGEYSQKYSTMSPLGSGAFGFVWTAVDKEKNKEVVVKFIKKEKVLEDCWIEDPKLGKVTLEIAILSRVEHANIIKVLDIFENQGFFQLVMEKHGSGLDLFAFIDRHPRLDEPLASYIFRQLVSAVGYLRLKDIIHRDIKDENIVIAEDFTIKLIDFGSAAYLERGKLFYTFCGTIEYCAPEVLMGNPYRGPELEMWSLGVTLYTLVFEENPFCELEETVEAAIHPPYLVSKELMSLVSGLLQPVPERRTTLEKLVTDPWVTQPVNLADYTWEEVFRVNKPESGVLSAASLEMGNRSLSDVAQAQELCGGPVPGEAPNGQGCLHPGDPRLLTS
Sequence of Serine/threonine-protein kinase SIK2 (Homo sapiens) (Q9H0K1 whole entry, looked up): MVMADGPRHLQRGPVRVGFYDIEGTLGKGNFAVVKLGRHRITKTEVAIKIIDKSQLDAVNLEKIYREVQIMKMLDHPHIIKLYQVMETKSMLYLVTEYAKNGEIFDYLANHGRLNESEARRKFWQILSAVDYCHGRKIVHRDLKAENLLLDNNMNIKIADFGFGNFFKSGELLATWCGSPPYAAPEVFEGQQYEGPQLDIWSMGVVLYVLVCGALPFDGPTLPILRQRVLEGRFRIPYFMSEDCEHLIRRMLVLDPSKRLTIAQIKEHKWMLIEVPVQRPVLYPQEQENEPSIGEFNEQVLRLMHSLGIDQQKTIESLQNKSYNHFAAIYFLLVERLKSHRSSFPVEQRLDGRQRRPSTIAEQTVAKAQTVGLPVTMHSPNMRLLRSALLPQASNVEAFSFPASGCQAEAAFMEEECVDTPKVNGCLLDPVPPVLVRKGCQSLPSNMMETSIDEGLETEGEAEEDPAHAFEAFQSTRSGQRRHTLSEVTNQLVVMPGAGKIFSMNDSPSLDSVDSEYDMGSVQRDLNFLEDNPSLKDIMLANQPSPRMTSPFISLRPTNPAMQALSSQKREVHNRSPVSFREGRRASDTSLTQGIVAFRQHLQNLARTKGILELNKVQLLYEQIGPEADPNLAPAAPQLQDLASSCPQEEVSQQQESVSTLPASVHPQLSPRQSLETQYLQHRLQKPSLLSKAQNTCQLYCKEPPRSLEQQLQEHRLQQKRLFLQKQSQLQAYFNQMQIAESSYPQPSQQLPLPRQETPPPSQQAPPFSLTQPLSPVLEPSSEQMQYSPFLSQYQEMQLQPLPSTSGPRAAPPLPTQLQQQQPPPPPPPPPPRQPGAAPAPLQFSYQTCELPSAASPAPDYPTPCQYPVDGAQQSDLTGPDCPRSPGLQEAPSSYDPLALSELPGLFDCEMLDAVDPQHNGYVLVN
Sequence of Serine/threonine-protein kinase pim-1 (Homo sapiens) (P11309 whole entry, looked up): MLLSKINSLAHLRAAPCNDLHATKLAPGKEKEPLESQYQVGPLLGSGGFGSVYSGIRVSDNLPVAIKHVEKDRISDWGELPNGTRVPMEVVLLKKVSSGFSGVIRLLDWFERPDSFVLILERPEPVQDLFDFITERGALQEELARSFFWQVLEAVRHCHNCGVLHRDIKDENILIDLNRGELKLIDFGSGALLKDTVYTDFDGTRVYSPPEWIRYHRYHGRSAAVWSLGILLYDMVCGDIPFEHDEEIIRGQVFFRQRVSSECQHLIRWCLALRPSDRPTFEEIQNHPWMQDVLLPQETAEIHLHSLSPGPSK
Sequence of Serine/threonine-protein kinase SIK1 (Homo sapiens) (P57059 whole entry): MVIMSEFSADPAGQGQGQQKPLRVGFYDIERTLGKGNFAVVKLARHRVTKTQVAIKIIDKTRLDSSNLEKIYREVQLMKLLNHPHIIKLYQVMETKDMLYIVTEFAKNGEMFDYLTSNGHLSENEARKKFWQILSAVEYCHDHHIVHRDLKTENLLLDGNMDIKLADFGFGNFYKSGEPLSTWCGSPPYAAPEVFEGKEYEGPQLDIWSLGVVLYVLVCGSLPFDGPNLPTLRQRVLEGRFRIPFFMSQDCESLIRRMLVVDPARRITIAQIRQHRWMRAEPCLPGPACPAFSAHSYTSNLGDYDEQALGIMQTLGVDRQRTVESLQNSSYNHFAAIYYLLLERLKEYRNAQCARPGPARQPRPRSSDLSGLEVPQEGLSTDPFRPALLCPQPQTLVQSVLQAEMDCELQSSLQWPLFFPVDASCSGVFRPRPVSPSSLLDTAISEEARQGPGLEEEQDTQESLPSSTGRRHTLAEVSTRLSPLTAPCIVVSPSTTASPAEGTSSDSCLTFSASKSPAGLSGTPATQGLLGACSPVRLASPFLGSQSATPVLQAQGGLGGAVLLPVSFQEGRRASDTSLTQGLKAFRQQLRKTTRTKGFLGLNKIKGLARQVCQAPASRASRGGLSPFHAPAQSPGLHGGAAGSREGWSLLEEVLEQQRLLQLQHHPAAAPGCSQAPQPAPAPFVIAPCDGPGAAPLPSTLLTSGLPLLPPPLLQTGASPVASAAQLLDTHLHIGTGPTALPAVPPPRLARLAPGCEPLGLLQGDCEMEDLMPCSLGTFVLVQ

Take `Cc1cc(-c2ccco2)cc(C)c1/C=C/c1cncc(-c2nn[nH]n2)c1`: the inhibition is -0.28% in test [1]; 1.32% in [2]; 1.25% in test [3]; 3.4% in test [4]; 4.41% in test [5]; 1.33% in [6]. The inhibition in [7] turned out to be 1.22%; in test [8], 0.14%; in test [9] it was 1.06%; in test [10], 0.57%; in test [11] it was 1.49%; in test [12], 0.12%. For the same compound, the inhibition in test [13] was 1.83%; in test [14], 0.41%; in test [15], 0.28%; in test [16] it was -0.49%; in test [17], 6.77%; in [18], -2.65%. Also, the inhibition in test [19] was determined as 0.13%; in test [20], 0.36%.
`Nc1nonc1-c1nc2cnccc2n1C1CCCCC1`: the inhibition in test [1] is 21.9%; in [2], 1.01%; in test [3] it was 12.9%; in test [4], -3.58%; in test [5], 8.25%; in test [6], -4.48%. For the same compound, the inhibition is -2.24% in [7]; 29.8% in [8]; 79.2% in test [9]; 5.24% in test [10]; 37.5% in test [11]; 11.4% in test [12]. Besides, the inhibition in test [13] was 56.9%; in [14], -0.83%; in [15] it was -1.13%; in test [16] it was -4.72%; in test [17], -3.76%; in test [18], -6.25%. In addition, the inhibition in test [19] came out at 9.23%; in [20] it was 3.95%.
In the case of `COc1cccc(-n2ncc3c(N/N=C/c4ccncc4)ncnc32)c1`, the inhibition in test [1] was 2.54%; in test [2] it was 0.3%; in test [3], 0.25%; in test [4] it was 5.39%; in test [5], 17.6%; in [6], 5.48%. Also, the inhibition in [7] turned out to be 7.43%; in test [8], 1.36%; in [9], 3.36%; in test [10], 0.77%; in test [11], 1.69%; in [12] it was 0.83%. Also, the inhibition came to 4.38% in test [13]; 1.56% in test [14]; 3.04% in test [15]; 4.22% in test [16]; 27.9% in test [17]; 15.4% in test [18]. For the same compound, the inhibition in [19] came out at 54%; in test [20] it was 3.12%.
In the case of `COc1cc(C=NNc2ncnc3c2cnn3Cc2ccccc2)ccc1O`, the inhibition is 4.82% in [1]; -0.31% in [2]; 0.37% in test [3]; -1.3% in test [4]; 2.64% in [5]; -7.11% in test [6]. The inhibition was -6.49% in test [7]; -0.98% in test [8]; 1.73% in test [9]; 0.65% in test [10]; 4.62% in [11]; 1.07% in test [12]. Moreover, the inhibition is 5.08% in [13]; -1.78% in test [14]; -1.84% in test [15]; -3.99% in [17]; -6% in [18]; 0.04% in [20].
As to `COc1cccc(COc2cc(-n3cnc4ccccc43)sc2C(N)=O)c1`, the inhibition in test [1] was -1.4%; in test [2], 1.11%; in test [3], 1.08%; in test [4], 2.26%; in test [5] it was 3.47%; in test [6], 1.62%. Also, the inhibition in test [7] amounted to 0.45%; in [8], 0.5%; in [9] it was 0.84%; in test [10], 0.51%; in [11], 1.31%; in test [12] it was 0.12%. Also, the inhibition in test [13] was 0.33%; in test [14], 0.16%; in test [15], -0.81%; in test [16] it was -0.86%; in [17], 3.4%; in test [18], -0.88%. For the same compound, the inhibition in [19] is -4.75%; in test [20], -1.18%.
Turning to `Fc1ccc(-c2ncn(C3CCNCC3)c2-c2ccnc(Oc3ccccc3)n2)cc1`, the inhibition in [1] was -1.83%; in [2], 0.55%; in test [3], -1%; in test [4] it was 3.99%; in [5], 2.25%; in test [6], 1.69%. The inhibition in test [7] was 1.14%; in test [8], -1.15%; in test [9], -0.11%; in test [10] it was -3.22%; in test [11], -3.69%; in test [12], -0.25%. In addition, the inhibition in test [13] is -0.02%; in test [14], 0.89%; in [15], 1.1%; in [16], 2.14%; in test [17], 8.86%; in [18] it was -0.18%. The inhibition is 7.64% in test [19] and 0.83% in test [20].
On to `CCn1c(-c2nonc2N)nc2c(C#CC(C)(C)O)ncc(OCC3CCNCC3)c21`, for which the inhibition came to 46.5% in test [1]; 0.98% in test [2]; 12.8% in test [3]; 2.88% in test [4]; 9.61% in test [5]; 4.03% in test [6]. Further, the inhibition in [7] is 6.94%; in test [8], 2.14%; in test [9] it was 17.3%; in test [10] it was -3.05%; in test [11], 3.34%; in test [12] it was 3.02%. Moreover, the inhibition in test [13] turned out to be 21%; in test [14], 1.57%; in test [15] it was 2.94%; in test [16] it was 4.3%; in [17] it was 18%; in test [18] it was 3.58%. Besides, the inhibition in test [19] amounted to 18.4%; in [20], 5.26%.
